Bioassay records: PubChem BioAssay, National Center for Advancing Translational Sciences (NCATS)
Sampled rows, rich in hits. Any-hit rate of the full collection: about 5.4%.
RORg inh = inhibitors of mouse ROR gamma transcriptional activity; 310,000 tested, 5.4% active; AID 2551; P51450; Drosophila S2 Gal4-RORgamma UAS-luciferase reporter, 20 h; Potency, µM (series often up to 53.6 µM), without a hit: at the highest dose activity change, negative = inhibition, usual class: inhibitors; further: potency means the concentration at half of the fitted maximal effect; on the % scale 0 is the no-effect control and ±100 the full control effect; nearly all actives have a fitted effect of over 60% in size
Target sequence (P51450 whole entry, looked up, the tested form may be a part): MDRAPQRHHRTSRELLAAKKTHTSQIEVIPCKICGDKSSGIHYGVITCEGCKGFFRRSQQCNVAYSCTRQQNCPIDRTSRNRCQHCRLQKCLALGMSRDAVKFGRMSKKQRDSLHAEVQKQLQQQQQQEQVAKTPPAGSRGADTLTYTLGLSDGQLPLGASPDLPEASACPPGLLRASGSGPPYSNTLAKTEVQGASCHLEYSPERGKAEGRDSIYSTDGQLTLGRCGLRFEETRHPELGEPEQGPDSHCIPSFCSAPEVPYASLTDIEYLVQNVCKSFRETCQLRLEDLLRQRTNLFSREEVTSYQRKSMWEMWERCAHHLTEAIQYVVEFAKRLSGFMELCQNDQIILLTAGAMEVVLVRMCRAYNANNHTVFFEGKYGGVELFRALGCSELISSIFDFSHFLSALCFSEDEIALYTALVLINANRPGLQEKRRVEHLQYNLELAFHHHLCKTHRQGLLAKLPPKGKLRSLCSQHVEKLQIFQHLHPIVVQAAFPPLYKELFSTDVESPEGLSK
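Read-out: Photinus luciferase luminescence; inhibitors lower reporter signal. Insect Schneider cells with Gal4-ROR gamma fusion under metallothionein promoter, UAS reporter; 700 uM final copper sulfate induction, 20 hr, ambient temperature.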
VP16 counter = counter-screen for ROR gamma inhibitors: Gal4-VP16 reporter | Drosophila S2 Gal4-VP16 UAS-luciferase, luminescence, 20 h | Potency, µM (doses to about 53.6 µM), inactives show top-dose activity, negative = inhibition, most hits filed as inhibitors | 310,000 tested, 3.5% active;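 further: Gal4-VP16 expression switched on by copper sulfate through the metallothionein promoter; potency means the concentration at half of the fitted maximal effect; on the % scale 0 is the no-effect control and ±100 the full control effect; nearly all actives have a fitted effect of over 50% in size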
CtBP-E1A blk = blocks the CtBP interaction with E1A; AID 651724; 340,000 tested, 0.49% active; activity change, % (concentration not given with the values); AlphaScreen GST-E1A/His-CtBP binding, 1536-well; active compounds read low; in the data active means activity change below about -65%; inconclusive means mostly about -30% to -63%; further: on the % scale 0 is the no-effect control and ±100 the full control effect
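Steps: dispense buffer (Tris pH 8.0, NaCl 300 mM, TCEP 1 mM, BSA, Tween 20); add 5X protein mix (GST-E1A, His-CtBP, 125 nM each); pin 23 nL compound; 2 h at 37 °C, dark; add 5X beads (50 ug/mL); 1 h; read.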
p53 reactivation = restores transcriptional activity of mutant p53 | H1299 p53-A138V BP100-luciferase reporter, luminescence, 24 h | 320,000 tested, 0.063% active | Potency, µM (series often up to 92.2 µM), for the others: at the top dose activity change, positive = activation, most hits filed as activators | AID 504706; further: potency means the concentration at half of the fitted maximal effect; % of control where 0% means no effect; nearly all actives have a fitted effect of over 45% in size
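p53-null H1299 cells stably carrying temperature-sensitive p53-A138V and a BP100-luciferase reporter were pinned with compounds (4-point, 1:5 series) and held 24 hrs at 37 deg C. Luminescence was read 10 min after detection reagent.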
Six1-Eya2 inh = inhibitors of human Six1/Eya2 interaction; Q15475+O00167; AlphaScreen GST-Six1/His-Eya2 binding, biochemical; active compounds read low; activity change, % (test concentration not listed); 360,000 tested, 0.56% active; AID 651725; in the data active means activity change below about -65%; inconclusive means mostly about -30% to -63%; further: on the % scale 0 is the no-effect control and ±100 the full control effect
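AlphaScreen with GST-Six1 and His-Eya2 (5X mix: 250 nM and 500 nM), glutathione donor and nickel acceptor beads; buffer 50 mM Tris pH 8.0, 300 mM NaCl, 1 mM TCEP; 1 h at 37 C in the dark.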
Numbers without * were called inactive; u = inconclusive; x = not tested or not shown; [ ] = dose if it differs, or a comment. Unless noted, the call rests on the fitted dose curve; in most records, active means well fitted curve in the direction sought with a large enough effect; inconclusive means small, poorly fitted or top-dose-only effect, or another doubt; inactive means no such curve, though single readings can be large; an effect the other way counts as inactive or inconclusive.

SMILES	RORg inh	VP16 counter	CtBP-E1A blk	p53 reactivation	Six1-Eya2 inh
CCOC(=O)c1sc2nc(C)n(N)c(=O)c2c1C	9.3%	1.3%	2.5	13.8%	5.0
C/C(CC(=O)N1CCN(C=O)CC1)=N\NC(=O)c1ccc(Cl)cc1	u	11.2µM*	1.3	0.0%	-2.1
CC1=NN(c2cccc(C(=O)O)c2)C(=O)/C1=C\C=C/c1ccccc1	1.12µM*	3.55µM*	2.3	3.2%	3.8
O=C1/C(=C/c2ccccc2Cl)SC(=S)N1CCCC(=O)N(CCO)c1ccccc1	2.24µM*	u	-14.3	-12.8%	-20.0
Cc1ccc(-c2cc(C(=O)Nc3ccccc3C)c3ccccc3n2)o1	u	12.6µM*	-0.1	-5.3%	-5.1
CC1CN(C(=O)CCNS(=O)(=O)c2ccc(Br)cc2)CC(C)O1 (configuration not stated)	x	x	5.0	10.5%	-0.2
CC1=CC(C)(C)NC(=S)N1c1ccc(C)cc1C	1.41µM*	2.82µM*	-17.1	-0.8%	-6.6
Nc1nc(Sc2c([N+](=O)[O-])cc(C(F)(F)F)cc2[N+](=O)[O-])n[nH]1	10µM*	15.8µM*	-1.2	-11.8%	-22.7
CCOc1ccc(OCCSc2nc3ccccc3[nH]2)cc1	0.7%	1.0%	-8.3	26.4%	-7.3
COc1ccc(NC(=S)N/N=C2\CC(C)(C)Oc3ccc(O)cc32)cc1	6.31µM*	5.62µM*	u	-6.4%	u
COc1ccc(C(=O)N/C(N)=N/c2nc3ccccc3o2)cc1	8.91µM*	u	-1.2	12.5%	-1.1
COCOc1cc(OC)ccc1C(=O)/C=C\c1ccc2c(c1)OCO2	12.6%[10 µM]	u	x	x	x
Cc1ccc2[nH]c(C)c(/C=N/Nc3nc4ccccc4s3)c2c1	-33.4%	4.0%	-15.1	3.3%	-9.3
COC1=C(Nc2ccccc2)C(=O)c2ccccc2C1=O	7.8%	-1.9%	-66.6*	-3.3%	-83.3*
O=C(O)c1ccc(S(=O)(=O)N[C@H](Cc2ccc(O)cc2)C(=O)O)cc1	-1.0%	0.7%	x	x	x
CN1CCN(C(=O)/C=C/c2ccc([N+](=O)[O-])o2)CC1	u	u	x	u	-3.2
O=C(CC1S/C(=N/N=C2CCCCCC2)NC1=O)Nc1ccccc1F (configuration not stated)	x	x	1.5	x	3.2
COC(=O)[C@@]12C[C@@H](CC(=O)N3CCCC3)C(=O)N(Cc3ccco3)C1=CCC(C)(C)C2	x	x	4.1	x	-5.7
Cc1cc(C)nc(N/N=C/c2ccc(Cl)cc2)n1	9.5%	-11.5%	x	-4.3%	3.2
CCCn1c(C)nc2c(NC3CCN(Cc4ccccc4)CC3)nc(C)nc21	4.6%	-2.2%	x	x	x
Cc1ccc(NS(=O)(=O)c2ccc(-c3cnc(C4CC4)o3)cc2)cc1	u	-12.2%	x	1.4%	-6.0
O=c1oc2cc(OCCO)ccc2c2c1CCCC2	x	x	0.9	x	4.7
c1ccc(-c2nc3nc4ccccc4nc3n2Cc2ccco2)cc1	-90.8%	20µM*	0.0	18.0%	-21.3
C/C(Cn1cnc([N+](=O)[O-])n1)=N/NC(=O)COc1c(Cl)cc(Cl)cc1Cl	-35.8%	u	-8.7	-5.0%	1.1
CCc1ccccc1NC(=S)N(CCOC)C(C)c1ccco1 (configuration not stated)	12.6µM*	-5.4%	1.0	1.9%	1.9
SMILES	RORg inh	VP16 counter	CtBP-E1A blk	p53 reactivation	Six1-Eya2 inh
O=C(/C=C/c1ccccc1)NC(=S)Nc1cccnc1	7.08µM*	-6.0%	0.6	2.6%	2.8
COc1ccc(-c2cc3nc(C)n(N)c(=O)c3s2)cc1	1.78µM*	1.26µM*	x	-13.1%	1.1
COc1ccc(CNc2ncc(-c3ccc(Br)cc3)n2C)cc1OC	-30.7%	-16.1%	-8.9	5.5%	-7.2
COc1cccc(-c2cc(C(=O)N3CCc4ccccc4C3)[nH]n2)c1	1.12µM*	-11.2%	5.6	9.8%	11.1
Cc1ccccc1C1C(C#N)=C2N=C(N)c3c(sc4c3CCCCC4)N2C2=C1C(=O)CC(C)(C)C2 (configuration not stated)	12.6µM*	u	-7.2	17.5%	-8.2
CN=c1scc(-c2c[nH]c3ccccc23)n1C	-7.3%	-1.8%	1.0	-0.5%	1.0
COc1cc(OC)cc(C(=O)NC(=S)Nc2ccc3oc(=O)ccc3c2)c1	-39.8%	-4.9%	3.3	0.5%	-0.1
COc1ccc(CC(=O)N/N=C/c2ccc(C)s2)cc1	x	x	2.6	x	0.0
Cc1ccc(S(=O)(=O)N2CCc3ccccc3C2)cc1	3.4%	-4.3%	x	x	15.4
NC(=S)NN=C1c2cc(Cl)ccc2-c2c1cc(Cl)cc2[N+](=O)[O-]	x	x	-17.4	x	-27.9
COc1ccc(Nc2c(-c3ccco3)nc3ccc(C)cn23)cc1	17.8µM*	-9.2%[10 µM]	3.5	3.4%	-3.7
Cc1ccc([N+](=O)[O-])cc1N=Nc1c(C)[nH]n(C(N)=S)c1=O	7.08µM*	10µM*	x	5.9%	-0.7
CNC(=O)Cn1c(C)cc(=O)c2cccc(C)c21	-8.1%	-0.5%	3.9	3.4%	-13.7
S=C(NC1CCCC1)N1CCN(c2ccccn2)CC1	-11.7%	16.2%	-1.8	-16.0%	-0.7
Cc1nc(NCCc2ccc(S(N)(=O)=O)cc2)c2c(C)c(C)sc2n1	10µM*	10µM*	-14.3	-16.2%	-2.5
Cc1cc(-c2csc(NC(=O)c3cc4ccccc4o3)n2)c(C)n1C	15.8%	-0.3%	-6.9	5.0%	-0.9
Cc1ccc(/C=N/N(C)S(=O)(=O)c2ccc(C)cc2)cc1	15.8%	17.8µM*	2.3	5.6%	5.1
CC(C)Oc1ccccc1/C=N/Nc1ccccc1[N+](=O)[O-]	44.6%	0.1%	-75.8*	15.4%	-72.1*
COc1cc(CN2CCNC(=O)C2CC(=O)N2CCc3ccccc3C2)cc(OC)c1 (configuration not stated)	-8.1%	3.7%	x	0.3%	-0.6
COc1ccc(NC(=O)c2cc(S(=O)(=O)N3CCS(=O)(=O)CC3)ccc2Cl)cc1	4.1%	2.1%	4.1	-3.6%	-5.5
O=C(COc1ccc(Cl)cc1)Nc1nnc(-c2ccc3c(c2)CCCC3)o1	-75.2%	u	8.3	27.3%	-3.7
O=C(CCc1ccccc1)NC(=S)Nc1ccc(S(=O)(=O)N2CCOCC2)cc1	22.4µM*	-20.1%	-17.5	7.8%	-2.5
C/C(=N\NC(=O)c1nnn(-c2nonc2N)c1CN1CCc2ccccc21)c1ccccc1O	2.24µM*	4.47µM*	x	6.2%	22.7
CCCCn1cnc2cc(C)c(C)cc21	3.98µM*	u	-1.1	-1.9%	-1.5
CCCCn1c(N)c(N(CC(C)C)C(=O)COC(=O)C2(c3ccccc3)CC2)c(=O)[nH]c1=O	x	x	5.6	-2.3%	1.0
